Screens: PubChem BioAssay, The Scripps Research Institute Molecular Screening Center
ssDAF12 agonist – activates DAF-12 receptor from parasite S. stercoralis; HEK293 ssDAF-12/GRIP1 lit1-tk-luc reporter, luminescence; % of 3 µM dafachronic acid response; activation, % at 6.8 µM; 370,000 compounds, 1% hits;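 active means activation above the mean over all tested compounds plus 3 SD, cut at about 0.9% in these data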;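 further: 0% = DMSO-only wells and 100% = 3 µM delta7-dafachronic acid wells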
SMARCA2 activ – SMARCA2 function activation, primary screen. MG213 cells, MMTV-luciferase reporter, dexamethasone, overnight. activation, % at 9.1 µM. 370,000 compounds, 1% hits. AID 652017; in the data active means activation above about 7.8%;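 further: 0% = vehicle wells and 100% = reference activator wells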
DAX1 inh-1 – inhibitors of human orphan nuclear receptor DAX1 (NR0B1); P51843; HEK293 Gal4-DAX1 luciferase reporter, luminescence; inhibition, % at 6.75 µM; 340,000 compounds, 0.99% hits; AID 504766;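 active means inhibition above the mean over all tested compounds plus 3 SD, cut at about 4.2% in these data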;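 further: 0% = DAX1-transfected cells with DMSO and 100% = empty-vector control cells with DMSO; inhibition shows as a rise in luminescence from relieved DAX1 repression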
Target sequence (P51843 207-470 limits assumed): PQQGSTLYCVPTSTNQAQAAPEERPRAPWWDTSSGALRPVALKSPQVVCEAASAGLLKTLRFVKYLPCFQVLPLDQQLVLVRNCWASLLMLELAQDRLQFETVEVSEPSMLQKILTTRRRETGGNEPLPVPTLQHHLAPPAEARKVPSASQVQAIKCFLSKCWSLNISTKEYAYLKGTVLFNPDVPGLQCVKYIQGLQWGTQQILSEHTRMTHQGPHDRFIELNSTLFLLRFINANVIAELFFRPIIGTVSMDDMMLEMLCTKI
DAX1 inh-2 – blocks DAX1 repression of SF-1 activated StAR promoter. HEK293T StAR-luciferase reporter, SF-1/DAX-1 repression relief. inhibition, % at 6.8 µM. 370,000 compounds, 1.1% hits. AID 652010;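 active means inhibition above the mean over all tested compounds plus 3 SD, cut at about 3.6% in these data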;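 further: 0% = DAX-1 cells with DMSO and 100% = cells lacking DAX-1 with DMSO; higher inhibition means more luminescence from relief of DAX-1 repression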
hcDAF-12 act – activates DAF-12 receptor from parasite H. contortus; HEK293 hcDAF-12 lit1-tk-luc reporter, luminescence; 0% DMSO, 100% Δ7-dafachronic acid; activation, % at 6.8 µM; 370,000 compounds, 1.4% hits;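 active means activation above the mean of all tested compounds plus 3 SD, cut at about 5.5% in these data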;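 further: 100% = response to 3 µM Δ7-dafachronic acid high control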
hgDAF12 agonist – agonists of H. glycines DAF-12 nuclear receptor | HEK293 GAL4-hgDAF12 UAS-luciferase reporter, agonist luminescence; normalized to butyrate control | activation, % at 6.8 µM | 370,000 compounds, 1.8% hits | AID 687014;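 active means activation above a cutoff set at the mean of all screened compounds plus 3 SD, cut at about 10% in these data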;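 further: 0% = DMSO wells and 100% = sodium butyrate wells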
The depositor's hits bear a star; · = no result shown. Sampled rows, rich in hits. Any-hit rate of the full collection: about 4.8%.

SMILES	ssDAF12 agonist	SMARCA2 activ	DAX1 inh-1	DAX1 inh-2	hcDAF-12 act	hgDAF12 agonist
O=C(CNS(=O)(=O)c1ccc(Br)cc1Cl)OCC(=O)N1CCCC1=O	-1	0	1	0	-1	1
NC(=O)C1CCN(C2CC(=O)N(Cc3cccs3)C2=O)CC1 (stereo not drawn)	1.2*	-2	2	0	0	-1
Cc1ccc2c(c1)N(CC(=O)OCC(=O)NCc1ccccc1)C(=O)CO2	-1	2	2	0	0	2
CCOC(=O)C(=O)c1csc(NC(=O)CCSc2ccc(C)cc2)n1	-2	-4	4.4*	0	-2	-4
CCC(=O)N1CCCC1(C)C(=O)Nc1ccc2scnc2c1 (stereo not drawn)	0	-4	·	0	1	2
NNC(=S)Nc1ccc(Cl)cc1	0	-1	-1	0	1	3
C=CCSc1nnc2nc3[nH]c4c(C)cccc4c3nn12	0.9*	4	1	1	4	6
CC(=O)c1ccc(NC(=O)CN2C(=O)/C(=C/C=C/c3ccccc3)SC2=S)cc1	0	0	-1	0	6.5*	3
CCN(C(=O)CSc1nnc(-c2ccco2)n1CC)c1c(N)n(Cc2ccccc2)c(=O)[nH]c1=O	0	1	0	0	0	-2
Cc1nn(-c2cccc(Cl)c2)c(Cl)c1/C=N/NC(=O)c1cccs1	0	2	4.7*	1	2	11*
CC(=O)OCC(=O)C1(O)CCC2C3CCC4CC(O)CCC4(C)C3C(=O)CC21C (stereo not drawn)	-1	0	·	0	-1	-1
C#CCN1C=CC(=O)[C@@H](OC(=O)Nc2ccc(Cl)cc2)[C@H]1c1ccccc1Br	-1	-3	0	0	-2	-3
CC(=Cc1ccccc1)C=C1SC(=S)N(CCCC(=O)Nc2ccc(C(=O)O)cc2)C1=O	-2	-1	·	4.2*	0	2
CCOC(=O)C1CN(S(=O)(=O)c2ccccc2)c2cc(S(=O)(=O)CC)ccc2O1 (stereo not drawn)	-1	-1	0	0	-2	2
CCSc1ccccc1C(=O)N1CCN(c2ccccc2F)CC1	-1	-2	0	0	-2	0
O=C(O)C1CN(C(=O)c2cccc(Br)c2)C1	0	0	0	1	-1	-1
CCCN1CCc2c(sc(NC(=S)NC(=O)c3ccccc3)c2C#N)C1	-2	2	4.8*	3	3	5
COC(=O)Cc1ccc(NC(=S)N2CCCC(CO)C2)cc1 (stereo not drawn)	1	2	-2	1	4	10*
CCNC(=S)Nc1cccc(NC(=O)c2ccccc2O)c1	-1	1	-1	0	1	-1
CC(=O)Nc1ccc(-c2cc3ccccc3o2)cc1	0.9*	6	4.5*	3	5	10
CN(C)c1ccc(C=NNC(=S)Nc2ccc(F)cc2)cc1	-1	2	5.0*	1	0	11*
O=C(O)c1ccccc1/C=N/NC(=O)c1cc(-c2ccco2)nc2ccccc12	2.9*	-4	0	0	3	4
CCOC(=O)C1CCCN(CC(=O)c2c[nH]c3ccc(C)cc23)C1 (stereo not drawn)	1.3*	-5	·	0	2	2
COC(=O)[C@]12C[C@H](CC(=O)N3CCSCC3)C(=O)N(Cc3cccc4ccccc34)C1=C[C@H](C1CCCC1)O[C@@H]2C	-1	0	·	0	-3	1
O=C(C[n+]1cccc2ccccc21)c1ccc([N+](=O)[O-])cc1	1.3*	-4	0	-1	4	-1
SMILES	ssDAF12 agonist	SMARCA2 activ	DAX1 inh-1	DAX1 inh-2	hcDAF-12 act	hgDAF12 agonist
[S-]c1nnc(-c2ccc(Br)cc2)n1-c1ccccc1.[Zn+2]	0	0	1	0	2	2
C/C(=N\Nc1nc(C(C)(C)C)cs1)c1ccc(O)cc1	0	1	-1	0	5.8*	0
COc1ccc(CCNC(=O)CSc2nc3[nH]c(=O)cc(O)c3s2)cc1	-1	-4	1	-4	0	1
O=[N+]([O-])c1ccccc1NCCNS(=O)(=O)c1ccc(Cl)cc1	-2	0	0	0	-1	1
O=C(N/N=C\c1cn[nH]c1-c1ccccc1)c1cccs1	0	3	4	2	2	13*
O=C(O)c1ccc2c(c1)OCCCO2	-1	1	2	0	0	2
O=C(NCCCN1CCCC1=O)c1cccc(S(=O)(=O)N2CCCCC2)c1	-1	0	0	4.4*	3	3
CCC(c1nnc(SCc2nc3ccccc3s2)n1Cc1ccccc1)N(C)C (stereo not drawn)	0	0	0	2	5.7*	2
N/C(=N/O)C(c1ccccc1)c1ccccc1	0	0	-1	1	5.8*	3
COc1ccccc1NC(=O)CS(=O)(=O)c1cn(CC(=O)N2CCOCC2)c2ccccc12	-1	-1	-2	0	-2	2
Cc1cccnc1NC(=O)C(C)N1C(=O)c2ccccc2C1=O (stereo not drawn)	-1	-3	7.5*	0	0	1
Cc1ccccc1CN1CCCCC(NC(=O)C2CCC2)C1=O (stereo not drawn)	1.9*	-1	·	0	1	-1
C=CCc1ccc(OCc2ccc(C(=O)O)o2)c(OC)c1	0	4	-1	2	6.0*	10
C[C@H](NC(=O)[C@@H]1CCCN1C(=O)OC(C)(C)C)c1ccccc1	0	-2	·	-1	1	6
CCOC(=O)c1c(C)[nH]c(C(C)=NNC(=O)c2cccs2)c1C	-1	5	1	4.0*	1	12*
Cc1ccc(NC(=O)C(C)N2C(=O)c3ccccc3S2(=O)=O)cc1Cl (stereo not drawn)	-1	-2	0	2	2	0
NNc1nc2sc3c(c2c(=O)n1Cc1ccccc1)CCC3	-2	3	1	1	1	2
CN(C)c1ccc(C(=O)N/N=C/c2ccccn2)cc1	0	2	0	3.6*	1	12*
O=C(NCCc1c[nH]c2ccccc12)c1cc([N+](=O)[O-])cc([N+](=O)[O-])c1	0.9*	0	-1	0	5	-1
O=C(Nc1ccc(CN2CCOCC2)cc1)c1ccc2ccccc2c1	0	2	0	2	2	13*
CCCN1CCN(CCCNC(=O)c2cc3c(=O)[nH]c4ccc(C)cc4c3s2)CC1	0	-1	6.4*	2	-1	-1
